# Experimental data from PubChem BioAssay AID1508622 (National Center for Advancing Translational Sciences (NCATS), 2021).
# Active and inactive are the calls of the source. Where a call stands in place of a potency, no number is given. The call rests on the fitted dose curve; in most records, active means well fitted activation curve with a large enough effect; inconclusive means small, poorly fitted or top-dose-only effect; inactive means no such curve, though single readings can be large or run the other way.
# Test: Confirmatory qHTS for Identification of Small Molecule Activators of Huntingtin-Antisense Promoter Activity
# Settings: HEK293 HTT-AS promoter firefly luciferase reporter, 24 h; series mostly up to 57.5 µM
# Procedure, shortened: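 HEK293 luciferase reporter cells, 2,500/well, cultured 24 h, then exposed to compounds at up to 57.5 uM final for 24 h at 37C. Firefly luciferase luminescence read; normalized to vehicle (0%) and zero RLU (-100%).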
# Potency means the concentration at half of the fitted maximal effect.
row,SMILES,Potency
1,Cn1c(NCCN(CCO)CCCc2ccc([N+](=O)[O-])cc2)cc(=O)n(C)c1=O,inactive
2,CCOC(=O)C1=C(CN2CCN(c3ccc(C)cc3C)CC2)NC(=O)NC1c1ccc(OC)cc1 (stereo not drawn),inactive
3,O=C(NCCc1csc(-c2ccc(F)cc2)n1)c1cccc(F)c1,inactive
4,Cc1nc2sccn2c(=O)c1S(=O)(=O)Nc1ccc(N2CCOCC2)c(Cl)c1,inactive
5,O=C(Cc1ccccc1)Nc1cccc(-c2cn3cccnc3n2)c1,10.7 µM (active)
6,Cc1[nH]c2ccccc2c1CCNCc1ccc(C=CC(=O)NO)cc1,1.9 µM (active)
7,CCOC(=O)C1CCCN(C(=O)Cn2ncc3c(C)n(Cc4ccc(F)cc4)c(C)c3c2=O)C1 (stereo not drawn),inactive
8,CCCCN(C)S(=O)(=O)c1cc(-c2cc(C)no2)ccc1C,inactive
9,CC(C)C(=O)N1c2ncnn2C2(CCCCC2)[C@@H]2CCCC[C@@H]21,inactive
10,CCc1ccccc1-n1nnc(-c2nsc(NC(=O)c3ccc(C)c(C)c3)n2)c1C,inactive
11,COc1ccc(-n2nc3c(N4CCCC(C(=O)NCCc5ccc(C)cc5)C4)nnc(C)c3c2C)cc1 (stereo not drawn),inactive
12,COc1cc(CN(C(=O)c2ccc(OC(C)C)cc2)c2ccccn2)cc(OC)c1OC,inactive
13,O=C(Nc1cccc(Cl)c1)c1ccc(F)c(S(=O)(=O)N2CCC3(CC2)OCCO3)c1,inactive
14,Cc1ccccc1-c1ccnc2c(-c3ccc(F)cc3)c(C)nn12,inactive
15,CCS(=O)(=O)c1ncc(Cl)c(C(=O)N(Cc2ccccc2)c2ccc(OC)cc2)n1,inactive
16,COc1ccc(CNS(=O)(=O)c2ccc(N3CCCCS3(=O)=O)cc2)cc1,inactive
17,CC(C)c1ccc(CNC(=O)c2ccc(N3CCCC3)c(NC(=O)NCc3ccccc3)c2)cc1,inactive
18,O=C(CSc1nccn1Cc1ccco1)Nc1cc(C(F)(F)F)ccc1Cl,inactive
19,Cc1ccc(Cn2cc(/C=C(/C#N)C(=O)Nc3cccc(Cl)c3)c3ccccc32)cc1,inactive

row,SMILES,Potency
1,Cc1ccc(CCNC(=O)C(C)n2nc(C)c3c(C)n(-c4ccc(C)cc4)nc3c2=O)cc1 (stereo not drawn),inactive
2,COc1ccc2oc(=O)c(C(=O)NCCc3c(C)[nH]c4ccc(C)cc34)cc2c1,inactive
3,COc1cccc(NC(=O)c2oc3ccc(S(=O)(=O)N4CCCCCC4)cc3c2C)c1,inactive
4,COc1ccc(N2CCN(Cc3nc4c(c(=O)n(C)c(=O)n4C)n3C(C)C)CC2)cc1,inactive
5,Cc1cc(C)cc(N2C(=O)CSC23C(=O)N(Cc2c(F)cccc2Cl)c2ccccc23)c1 (stereo not drawn),inactive
6,CCOc1ccc(-c2cc(C)n3nc(C(=O)Nc4ccc(C)c(C)c4)cc3n2)cc1,inactive
7,Cc1cc(C)cc(NC(=O)C2CCCN2S(=O)(=O)c2ccc3c(c2)CCCC(=O)N3)c1 (stereo not drawn),inactive
8,CCOC(=O)C1CCN(S(=O)(=O)c2ccc(N3CCCCS3(=O)=O)cc2)CC1,inactive
9,COc1ccc(S(=O)(=O)Nc2cc3c(C(=O)OC(C)C)c(C)oc3c3ccccc23)cc1,inactive
10,CC(C)C[C@@H](C=O)NC(=O)[C@H](CC(C)C)NC(=O)[C@H](CC(C)C)NC(=O)OCc1ccccc1,inactive
11,CCCOc1ccc(C(=O)Nc2ccc(-c3cc4ccccc4oc3=O)c(C)c2)cc1,inactive
12,Cc1nc(Nc2n[nH]c3c2CN(C(=O)N[C@H](CN(C)C)c2ccccc2)C3(C)C)c2sccc2n1,inactive
13,COc1cc(C2CC(=O)c3c([nH]c(C(=O)OCc4ccc(C)cc4)c3C)C2)cc(OC)c1OC (stereo not drawn),inactive
14,Cc1oc(-c2ccc(C(=O)NCc3ccc(Cl)cc3)cc2)nc1CS(=O)(=O)c1ccccc1,inactive
15,COc1ccccc1CNC(=O)c1ccc(N2CCCC2)c(NC(=O)NCc2ccc(C)cc2)c1,inactive
16,COc1ccc(NC(=O)Cc2csc(COc3cccc(C)c3)n2)cc1OC,inactive
17,Cc1ccc2nc(SCc3nc(-c4ccccc4C)no3)[nH]c2c1,inactive
18,Cn1c(=O)n(C)c2cc(NS(=O)(=O)c3ccc(F)cc3)ccc21,inactive
19,CC(C)Cn1c(-c2ccc(S(=O)(=O)N3CCCC3)cc2)csc1=Nc1ccccc1,inactive
